An excerpt weighted towards active compounds, which were near 12% of everything screened.
Shiga toxin inh: blocks Shiga toxin action in Vero cells | 9.2% of 290,000 active | AID 2315 | Vero cells, Shiga toxin protein synthesis inhibition reporter | inhibition, % at 38.7 µM; in the data active = inhibition mostly above about 28%, no sharp cut-off; inactive = mostly below about 43%; note: 0% is about no effect
SARS PLP yeast: blocks SARS-CoV papain-like protease in a yeast assay | S. cerevisiae expressing SARS-CoV PLpro, growth rescue | Potency, µM (series often up to 32.9 µM), without a hit: at the highest dose activity, positive = growth rescue, hits mostly activators | 0.19% of 330,000 active; note: potency is the fitted concentration of half-maximal effect; 0% is about no effect; nearly all actives have a fitted effect of over 55% in size
NS1 inh: inhibitors of influenza NS1 protein function | 0.4% of 270,000 active | Potency, µM (doses to about 46.1 µM), for inactives: top-dose activity, positive = more growth | AID 2326; note: potency is the fitted concentration of half-maximal effect; actives are rising curves; nearly all actives have a fitted effect of over 50% in size
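A cell-based growth assay was used: compounds that relieve NS1-induced slow growth of budding yeast raise OD600. Assay medium was yeast nitrogen base with ammonium sulphate and -URA supplement, pH 6.0, with 2% galactose.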
CHX counter: affects cycloheximide protein synthesis inhibition readout, counter-screen; cell reporter, cycloheximide protein synthesis inhibition counterscreen; max response, %; 12% of 300,000 active; AID 2314; in the data active = max response mostly above about 13%, no sharp cut-off; inactive = mostly below about 14%; note: read at 38.3 µM for the half of the compounds with a filed dose; 0% is about no effect
Numbers without * were called inactive; i = inactive; ? = inconclusive; nt = no result shown. Unless noted, calls come from the whole dose curve.

SMILES | Shiga toxin inh | SARS PLP yeast | NS1 inh | CHX counter
Cc1c(Cl)cccc1NC(=O)c1ccco1 | nt | 0% | 5% | 10
CCOc1ccc(N2CC(NS(=O)(=O)c3cccs3)CC2=O)cc1 (centres undefined) | nt | 3% | nt | nt
Cc1cccc(CCN=c2c([N+](=O)[O-])nn(-c3ccccc3)n2O)c1 | 12 | -11% | nt | 12
COc1ccc(/C=N/N=C/c2ccc(OC)c(OC)c2)cc1OC | -4 | 0% | 8% | -4
CC(=O)Nc1ccc(C(=O)N(C)C(C(=O)Nc2ccc(C)cc2)c2ccccn2)cc1 (centres undefined) | 5 | -1% | -43% | -4
CC(C)c1ccc(NC(=O)CN2CCN(c3ccccn3)CC2)cc1 | 6 | -3% | -5% | -5
Cc1nc(NC(=O)C23CC4CC(CC(C4)C2)C3)sc1Cc1ccc2c(c1)OCO2 | 67* | -20% | -6% | 25*
CNc1cnn(-c2ccccc2)c(=O)c1Cl | 37 | 9% | 7% | -3
OCc1ccc2c(c1)c(-c1ccc3c(c1)OCCO3)c(-c1ccccc1)n2-c1ccccc1 | nt | -5% | nt | nt
CCOc1cc(/C=N/Nc2nn3cnnc3c3ccccc23)ccc1O | 25 | -1% | 5% | 12*
O=C(CCNC(=O)c1ccc([N+](=O)[O-])cc1)NCc1ccco1 | nt | -3% | nt | nt
COc1ccc(C(=O)/C=C(\C)Nc2ccc3c(c2)OCO3)cc1 | i | 0% | 12% | 49*
C=CCOc1nc(-c2ccncc2)nc2ccccc12 | -14 | -9% | -195% | 3
Cc1cccc(-c2nc(C#N)c(NC3CCCCC3)o2)c1 | 168* | -3% | -7% | 50*
COCCn1c(SCC(=O)Nc2ncc(C)s2)nc2sc3c(c2c1=O)CCC3 | 38 | -5% | 2% | 25*
Cc1cccc(C)c1OCc1cc(C(=O)N2CCN(c3ccccc3)CC2C)no1 (centres undefined) | 26 | 3% | 6% | 16*
O=C(c1ccc(Cl)cc1Cl)n1nnc2ccccc21 | -3 | nt | nt | 2
Cn1c(SCC(=O)NC2CC2)nnc1-c1cccs1 | 75* | -7% | -30% | 62*
CCN1CCN(C(=O)c2ccc(COc3cccc(Cl)c3)o2)CC1 | -3 | -3% | 0% | -1
FC(F)Oc1ccc(C2N=C(c3ccccc3)NO2)cc1 (centres undefined) | 79* | 2% | -1% | 45*
Cc1ccc2nc(-c3ccc(N4C(=NC(=O)CCC(=O)O)SC5CS(=O)(=O)CC54)cc3)sc2c1 (centres undefined) | 124* | 0% | 6% | 37*
C/C(N)=C(/C#N)C(=O)COC(=O)c1cc(C)n(-c2ccc(F)cc2)c1C | 96* | -15% | -5% | 72*
CCn1c(SCc2nc(-c3ccccc3)no2)nc2ccccc21 | 13 | 1% | -73% | 1
O=S(=O)(Nc1nc2ccc(S(=O)(=O)N3CCCCC3)cc2s1)c1ccccc1 | -28 | 4% | 4% | -3
O=C(CC1SC(=NCCc2ccccc2)N(/N=C/c2cccs2)C1=O)Nc1ccc(Cl)cc1 (centres undefined) | 21 | 19% | 1% | 13*
SMILES | Shiga toxin inh | SARS PLP yeast | NS1 inh | CHX counter
CCC(=O)Nc1ccccc1-c1nc2ccccc2[nH]c1=O | 8 | 8% | 15% | 1
Cc1cc2ccccc2n2c(SCC(=O)N3CCOCC3)nnc12 | 24 | 1% | 5% | -4
O=C(N/N=C/c1ccc(-c2cccc(C(F)(F)F)c2)o1)c1ccccc1O | -10 | 17% | -2% | -2
CC1=C(C(=O)Nc2ccccc2C)C(c2ccc[nH]2)n2ncnc2N1 (centres undefined) | 14 | nt | nt | 5
CC(C)(C)C(=O)Nc1cc2nn(-c3ccccc3)nc2cc1Cl | 86* | 5% | -7% | 47*
CCOc1ccc(OCc2ccc(C(=O)NC(C)(C)C)o2)cc1 | 37* | -3% | -3% | 12
O=C(/C=C/c1ccco1)NCc1ccco1 | -3 | 1% | 2% | -2
Cc1cc(=O)[nH]c(SCc2nc3ccccc3s2)n1 | 14 | -1% | -11% | 16*
CCNC(=O)CP(=O)(c1ccccc1)c1ccccc1 | 26 | -2% | 6% | 1
Cc1cc(C)n(-c2ccc(C(=O)Nc3ccc(N4CCOCC4)cc3)cc2)n1 | 13 | 2% | 7% | 6
Cc1cccc(/C(N)=N/OC(=O)COc2ccccc2Cl)c1 | 21* | 10% | -1% | 66*
COc1ccc(C(=O)N/C(=C\c2ccco2)C(=O)OCc2ccco2)cc1 | 93* | -2% | -11% | 34*
COC(=O)c1sccc1N/N=C/c1cccc(OC)c1O | 50 | -37% | 7% | 19*
O=C(COC(=O)CNC(=O)c1cccc([N+](=O)[O-])c1)Nc1nc2ccccc2s1 | 33 | -5% | 13% | 15*
O=C(N/N=C/c1ccccc1)c1cc(-c2ccc3c(c2)OCO3)n[nH]1 | -6 | -8% | 4% | 14*
